Reference: PubChem BioAssay (Tox21)
Results filed as inconclusive are left out. A number with no mark means an inactive call. Activity calls are given as the source filed them. Unless noted, the call rests on the fitted dose curve.

System: not listed separately
Assay: qHTS assay to identify small molecule antagonists of the thyroid receptor (TR) signaling pathway (AID 743065; active means well fitted inhibition curve with a large enough effect in the repeat runs; further: nearly all actives have a fitted effect of over 55% in size; further: potency means the concentration at half of the fitted maximal effect)
Conditions: GH3.TRE-Luc, T3-stimulated luciferase inhibition, 23.5 h; series mostly up to 70.3 µM; activity, negative = inhibition: at the top concentration
In short: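 GH3.TRE-Luc rat pituitary cells (two TREs driving luciferase) were dosed with compound, then stimulated with 1 nM T3 (final) for 23.5 h at 37 C. ONE-Glo luminescence was the read-out, with CellTiter-Fluor fluorescence as the cytotoxicity counter-screen.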
On the % scale 0 is the no-effect control and ±100 the full control effect.

For `CCC(=O)Oc1ccc(/C(CC)=C(\CC)c2ccc(OC(=O)CC)cc2)cc1`, the Potency was 30.6 µM (active).
With `Oc1ccc(Nc2ccccc2)cc1` the Potency was 43.3 µM (active).
In the case of `CN(C)C(=O)Nc1ccc(Oc2ccc(Cl)cc2)cc1`, the Potency is reported as 54.5 µM (active).
In the case of `CO[C@H]1C=CO[C@@]2(C)Oc3c(C)c(O)c4c(O)c(c5c(c4c3C2=O)=NC2(CCN(CC(C)C)CC2)N=5)NC(=O)/C(C)=C\C=C/[C@H](C)[C@H](O)[C@@H](C)[C@@H](O)[C@@H](C)[C@H](OC(C)=O)[C@@H]1C`, the Potency is reported as 29.8 µM (active).
With `CC(=O)OCC(=O)[C@H]1CC[C@H]2[C@@H]3CCC4=CC(=O)CC[C@]4(C)[C@H]3CC[C@]12C` the Potency was 13.3 µM (active).

Going from `Cc1cc(O)c(C(C)C)cc1Cl` to `O=C(O)C(Cc1cc(I)c(O)c(I)c1)c1ccccc1` (stereo unspecified), the “activity, negative = inhibition” value rises from -0.229% to 1.76%.

Going from `CCCOC(=O)c1ccc(C(=O)OCCC)nc1` to `CCN(CC)CCNC(=O)c1ccc(NC(C)=O)cc1`, the “activity, negative = inhibition” value rises from 0.0788% to 6.11%.

First: OC/C(Br)=C(\Br)CO
Second: CCOC(=O)/C=C/C(=O)O
The “activity, negative = inhibition” value of the first is lower: -4.43% for the first, -0.218% for the second.

Compared with `O=C1OCCN1/N=C/c1ccc([N+](=O)[O-])o1`, `CN1C(=O)CC(C)(c2ccccc2)C1=O` (stereo unspecified) is lower in “activity, negative = inhibition” value: 16.2% for the first, 0.101% for the second.

Compared with `CCC(Cc1ccccc1)(C(=O)c1ccc(N2CCOCC2)cc1)N(C)C` (stereo unspecified), `O=C(NCCCN1CCOCC1)c1ccc(Cl)cc1` is lower in “activity, negative = inhibition” value: 8.42% for the first, 1.86% for the second.

Going from `CCn1nc(C)c2c1C(=O)NCC(c1ccc(O)cc1)=N2` to `CC1CN(c2cc3c(cc2F)c(=O)c(C(=O)O)cn3-c2ccc(F)cc2F)CCN1` (stereo unspecified), the “activity, negative = inhibition” value rises from -0.0287% to -0.0188%.

Going from `Cc1cc(C(=C2C=CC(=Nc3ccc(S(=O)(=O)O)cc3S(=O)(=O)O)C=C2)c2ccc(Nc3ccc(S(=O)(=O)O)cc3)cc2)ccc1N` to `O=[N+]([O-])c1cccc(S(=O)(=O)NCCNS(=O)(=O)c2cccc([N+](=O)[O-])c2)c1`, the “activity, negative = inhibition” value rises from -16% to 3.15%.

First: C1COCO1
Second: CC1=C(C=O)C(C)(C)CCC1
The “activity, negative = inhibition” value of the first is higher: 4.39% for the first, -0.762% for the second.

Compared with `NC(=O)Nc1ccc(Cl)cc1`, `O=S(=O)(c1ccccc1)c1ccc(Cl)cc1` is lower in “activity, negative = inhibition” value: 9.01% for the first, -10.3% for the second.

First: ON(Cc1ccccc1)Cc1ccccc1
Second: COC(OC)(C(=O)c1ccccc1)c1ccccc1
The “activity, negative = inhibition” value of the first is higher: 10.3% for the first, -5.05% for the second.

First: Nc1ccc(S(=O)(=O)O)c(N)c1
Second: CC(CCc1ccc2c(c1)OCO2)NN (stereo unspecified)
The “activity, negative = inhibition” value of the first is lower: -2.95% for the first, 10.6% for the second.

Going from `CCC(C(=O)OCCN(CC)CC)c1ccccc1` (stereo unspecified) to `CCOC(=N)CC(=O)OCC`, the “activity, negative = inhibition” value rises from -18.7% to -0.401%.

Compared with `CCCOCCOCCO`, `CC1(C)O[C@@H]2C[C@H]3[C@@H]4CCC5=CC(=O)C=C[C@]5(C)[C@H]4[C@@H](O)C[C@]3(C)[C@]2(C(=O)CO)O1` is lower in “activity, negative = inhibition” value: 7.58% for the first, -7.61% for the second.

Going from `COCC(O)CO` (stereo unspecified) to `CC(C)=CC=O`, the “activity, negative = inhibition” value rises from -3.38% [at 95 µM] to 0% [at 95 µM].

First: CNC(=O)N(c1ccccc1)c1ccccc1
Second: CC(=O)Nc1ccccc1C
The “activity, negative = inhibition” value of the first is higher: 1.31% [at 95 µM] for the first, -3.16% [at 95 µM] for the second.

For `Nc1ccc(S(=O)(=O)O)cc1`, the “activity, negative = inhibition” value was 5.53% [at 95 µM].

`[O]=[Bi]` gave an activity, negative = inhibition of -1.71% [at 8.44 µM].

In the case of `COc1cc2[nH]c(=O)[nH]c(=O)c2cc1OC`, the “activity, negative = inhibition” value is reported as 5.78% [at 32.5 µM].

System: thyroid hormone receptor (rat, GH3 cells)
Assay: qHTS assay to identify small molecule agonists of the thyroid receptor (TR) signaling pathway (AID 743066)
Conditions: GH3.TRE-Luc cells, TR agonist luciferase, 24 h; series mostly up to 83.9 µM; activation: at the top concentration

Compared with `CCC(=O)Oc1ccc(/C(CC)=C(\CC)c2ccc(OC(=O)CC)cc2)cc1`, `CN(C)C(=O)Nc1ccc(Oc2ccc(Cl)cc2)cc1` is lower in “activation” value: -4.67% for the first, -5.41% for the second.

First: CCCOC(=O)c1ccc(C(=O)OCCC)nc1
Second: CCN(CC)CCNC(=O)c1ccc(NC(C)=O)cc1
The “activation” value of the first is higher: 7.27% for the first, 1.21% for the second.

Compared with `OC/C(Br)=C(\Br)CO`, `CCOC(=O)/C=C/C(=O)O` is higher in “activation” value: 0.694% for the first, 1.33% for the second.

First: O=C1OCCN1/N=C/c1ccc([N+](=O)[O-])o1
Second: CN1C(=O)CC(C)(c2ccccc2)C1=O (stereo unspecified)
The “activation” value of the first is lower: 0.507% for the first, 5.42% for the second.

Compared with `CCC(Cc1ccccc1)(C(=O)c1ccc(N2CCOCC2)cc1)N(C)C` (stereo unspecified), `O=C(NCCCN1CCOCC1)c1ccc(Cl)cc1` is higher in “activation” value: -7.54% for the first, 1.94% for the second.

First: CCn1nc(C)c2c1C(=O)NCC(c1ccc(O)cc1)=N2
Second: Oc1ccc(Nc2ccccc2)cc1
The “activation” value of the first is higher: 0.248% for the first, -6.46% for the second.

Going from `Cc1cc(C(=C2C=CC(=Nc3ccc(S(=O)(=O)O)cc3S(=O)(=O)O)C=C2)c2ccc(Nc3ccc(S(=O)(=O)O)cc3)cc2)ccc1N` to `O=[N+]([O-])c1cccc(S(=O)(=O)NCCNS(=O)(=O)c2cccc([N+](=O)[O-])c2)c1`, the “activation” value rises from -0.721% to -0.345%.

Compared with `C1COCO1`, `CC1=C(C=O)C(C)(C)CCC1` is lower in “activation” value: 1.7% for the first, 0.0559% for the second.

Compared with `NC(=O)Nc1ccc(Cl)cc1`, `O=S(=O)(c1ccccc1)c1ccc(Cl)cc1` is lower in “activation” value: 0.134% for the first, -1.94% for the second.

First: ON(Cc1ccccc1)Cc1ccccc1
Second: COC(OC)(C(=O)c1ccccc1)c1ccccc1
The “activation” value of the first is higher: 0.703% for the first, -0.933% for the second.

Compared with `Nc1ccc(S(=O)(=O)O)c(N)c1`, `CC(CCc1ccc2c(c1)OCO2)NN` (stereo unspecified) is higher in “activation” value: -0.17% for the first, 0.39% for the second.

First: CCC(C(=O)OCCN(CC)CC)c1ccccc1 (stereo unspecified)
Second: O=C(O)C(Cc1cc(I)c(O)c(I)c1)c1ccccc1 (stereo unspecified)
The “activation” value of the first is higher: -0.567% for the first, -1.38% for the second.

Compared with `CCCOCCOCCO`, `CCOC(=N)CC(=O)OCC` is lower in “activation” value: 0.794% for the first, 0.0616% for the second.

Going from `CC1(C)O[C@@H]2C[C@H]3[C@@H]4CCC5=CC(=O)C=C[C@]5(C)[C@H]4[C@@H](O)C[C@]3(C)[C@]2(C(=O)CO)O1` to `CC(=O)OCC(=O)[C@H]1CC[C@H]2[C@@H]3CCC4=CC(=O)CC[C@]4(C)[C@H]3CC[C@]12C`, the “activation” value falls from 0.339% to -5.25%.

With `CC1CN(c2cc3c(cc2F)c(=O)c(C(=O)O)cn3-c2ccc(F)cc2F)CCN1` (stereo unspecified) the “activation” value was -0.0498%.

With `Cc1cc(O)c(C(C)C)cc1Cl` the outcome was “inactive”.
For `CO[C@H]1C=CO[C@@]2(C)Oc3c(C)c(O)c4c(O)c(c5c(c4c3C2=O)=NC2(CCN(CC(C)C)CC2)N=5)NC(=O)/C(C)=C\C=C/[C@H](C)[C@H](O)[C@@H](C)[C@@H](O)[C@@H](C)[C@H](OC(C)=O)[C@@H]1C`, the outcome was “inactive”.

Compared with `COCC(O)CO` (stereo unspecified), `CC(C)=CC=O` is higher in “activation” value: 0.0654% [at 95.2 µM] for the first, 0.125% [at 95.2 µM] for the second.

First: CNC(=O)N(c1ccccc1)c1ccccc1
Second: CC(=O)Nc1ccccc1C
The “activation” value of the first is higher: 1.56% [at 95.2 µM] for the first, -0.766% [at 95.2 µM] for the second.

With `Nc1ccc(S(=O)(=O)O)cc1` the “activation” value was 1.04% [at 95.2 µM].

With `[O]=[Bi]` the activation was -0.257% [at 8.08 µM].

In the case of `COc1cc2[nH]c(=O)[nH]c(=O)c2cc1OC`, the “activation” value is reported as 1.36% [at 39.4 µM].
